# This is a sample that favours compounds with a hit; in the whole collection about 4.8% have one here.
# SMARCA2 act = activators of SMARCA2 function; MG213 cells, MMTV-luciferase reporter, dexamethasone, overnight; activation, % at 9.1 µM; actives 1% (n = 370,000); in the data active = activation above about 7.8%;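 also: 0% = vehicle wells and 100% = reference activator wells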
# DAX1 inh-1 = blocks DAX1 repression of SF-1 activated StAR promoter | HEK293T StAR-luciferase reporter, SF-1/DAX-1 repression relief | inhibition, % at 6.8 µM | actives 1.1% (n = 370,000);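 active = inhibition above the mean over all tested compounds plus 3 SD, cut at about 3.6% in these data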;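 also: 0% = DAX-1 cells with DMSO and 100% = cells lacking DAX-1 with DMSO; higher inhibition means more luminescence from relief of DAX-1 repression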
# hgDAF12 agonist = activates the H. glycines DAF-12 receptor ligand-binding domain; actives 1.8% (n = 370,000); activation, % at 6.8 µM; HEK293 GAL4-hgDAF12 UAS-luciferase reporter, agonist luminescence; normalized to butyrate control; AID 687014;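 active = activation above a cutoff set at the mean of all screened compounds plus 3 SD, cut at about 10% in these data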;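 also: 0% = DMSO wells and 100% = sodium butyrate wells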
# DAX1 inh-2 = inhibits human nuclear receptor DAX1; HEK293 Gal4-DAX1 luciferase reporter, luminescence; actives 0.99% (n = 340,000); inhibition, % at 6.75 µM; AID 504766;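 active = inhibition above the mean over all tested compounds plus 3 SD, cut at about 4.2% in these data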;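 also: 0% = DAX1-transfected cells with DMSO and 100% = empty-vector control cells with DMSO; inhibition shows as a rise in luminescence from relieved DAX1 repression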
# Target sequence (P51843 207-470 limits assumed): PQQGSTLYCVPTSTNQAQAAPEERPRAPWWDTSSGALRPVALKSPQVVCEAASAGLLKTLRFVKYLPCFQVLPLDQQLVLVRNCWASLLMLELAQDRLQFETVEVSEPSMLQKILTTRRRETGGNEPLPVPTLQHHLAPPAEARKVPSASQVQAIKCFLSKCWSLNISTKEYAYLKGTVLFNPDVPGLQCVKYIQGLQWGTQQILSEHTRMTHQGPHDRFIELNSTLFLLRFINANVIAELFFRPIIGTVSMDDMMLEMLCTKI
# ssDAF-12 act = activates DAF-12 receptor from parasite S. stercoralis. activation, % at 6.8 µM. AID 652126. HEK293 ssDAF-12/GRIP1 lit1-tk-luc reporter, luminescence; % of 3 µM dafachronic acid response. actives 1% (n = 370,000);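 active = activation above the mean over all tested compounds plus 3 SD, cut at about 0.9% in these data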;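 also: 0% = DMSO-only wells and 100% = 3 µM delta7-dafachronic acid wells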
# hcDAF12 agonist = activators of H. contortus DAF-12 nuclear receptor; HEK293 hcDAF-12 lit1-tk-luc reporter, luminescence; 0% DMSO, 100% Δ7-dafachronic acid; AID 652067; activation, % at 6.8 µM; actives 1.4% (n = 370,000);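 active = activation above the mean of all tested compounds plus 3 SD, cut at about 5.5% in these data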;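 also: 100% = response to 3 µM Δ7-dafachronic acid high control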
# LXRb hcDAF ctr = activates human LXR-beta, counter-screen for hcDAF-12 agonists; shares compounds with hcDAF12 agonist; HEK293 Gal4-LXR tk-luc reporter, luminescence, 24 h; normalized: DMSO 0%, positive control 100%; activation, % at 6.8 µM; 3,400 tested, under 10 active; AID 743027;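 active = mean percent activation of the reporter above a cutoff set as the average over tested compounds plus their standard deviation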
# hcDAF12 ag = hcDAF-12 agonism, confirmation assay | shares compounds with hcDAF12 agonist | HEK293 hcDAF-12 lit1-tk-luc reporter, luminescence; % of Δ7-dafachronic acid response | activation, % at 6.8 µM | actives 61% (n = 3,400) | AID 743032;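 active = mean activation across triplicate tests above the threshold derived from the earlier primary screen, cut at about 5.5% in these data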;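 also: 0% = DMSO only wells and 100% = 3 µM Δ7-dafachronic acid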
# hgDAF12 ag = confirmation of H. glycines DAF-12 agonists. shares compounds with hgDAF12 agonist. HEK293 GAL4-hgDAF12 luciferase reporter, agonist mode; percent of butyrate response. activation, % at 6.8 µM. actives 80% (n = 3,300). AID 743050;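 active = mean activation over triplicate wells above the hit cutoff derived from the earlier primary screen, cut at about 11% in these data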;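 also: 0% = DMSO low control and 100% = 2 mM sodium butyrate high control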
# LXR ag 2 = counter-screen for DAF-12 agonists: agonists of human LXR-beta; 3,300 tested, under 10 active; AID 743051; activation, % at 6.8 µM; HEK293 Gal4-LXR luciferase reporter, 24 h; shares compounds with hgDAF12 agonist;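 active = mean activation of the triplicate above a set limit carried over from the primary screen, none filed active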
# * marks the source's active call; other numbers are inactive results; · = no result given.
SMILES,SMARCA2 act,DAX1 inh-1,hgDAF12 agonist,DAX1 inh-2,ssDAF-12 act,hcDAF12 agonist,LXRb hcDAF ctr,hcDAF12 ag,hgDAF12 ag,LXR ag 2
CCOCC(=O)N1CCc2ccccc21,2,0,2,-1,0,5,·,·,·,·
Cc1cc(=O)n2c(-c3ccccc3C)n[nH]c2n1,-5,0,-1,0,-1,-1,·,·,·,·
Cc1ccc2c(c1)N=C(c1ccccc1)CC(C(Cl)Cl)=N2,1,2,14*,-1,1.8*,15*,1,8.1*,19*,1
N#Cc1ccccc1NC(=O)c1ccc2c(Cl)c3c(nc2c1)CCCC3,4,1,4,3,-1,0,·,·,·,·
COc1cc(OC)cc(-c2cc3ccc(OC)cc3cn2)c1,7,1,16*,3,0.9*,6.7*,2,6.6*,19*,1
C=CCn1c(SCC(=O)N2CCN(CCO)CC2)nc2sc3c(c2c1=O)CCC3,-1,-2,0,-1,-1,1,·,·,·,·
COc1ccc2cc(-c3ccccc3)ncc2c1,6,3,16*,2,1.8*,13*,2,14*,20*,1
COc1cccc(-n2ccnc2SCC(=O)N2CCc3ccccc32)c1,0,-1,-2,0,-2,0,·,·,·,·
CC1(C)CC(=O)C/C(=N/NC(=O)c2ccc(-c3ccccc3)cc2)C1,-1,-1,-4,-2,-2,1,·,·,·,·
Cc1cc(N)n(-c2cc(C)c3ccccc3n2)n1,7.9*,4,17*,1,1.6*,9.9*,1,13*,17*,1
Cc1ccc(-c2cc(-c3ccc(C)cc3O)[nH]n2)cc1,1,3,19*,5.1*,2.9*,15*,2,10*,22*,1
N=c1n(N)c2ccccc2n1CC(=O)c1ccc(Br)cc1,7,3,15*,3,1,8.1*,1,5,14*,0
Cc1cccc(Nc2nc(-c3ccc(F)c(C)c3)cs2)n1,5,2,14*,5.4*,1.2*,9.0*,1,7.7*,17*,1
CN(C)S(=O)(=O)c1cccc(C(=O)Nc2ccc3c(c2)CCC3)c1,2,2,22*,2,1,6.9*,1,7.4*,19*,1
O=C(Nc1ccc2c(c1)CCC2)c1ccc(Cl)nc1,6,3.8*,19*,4.7*,1.2*,7.7*,1,9.3*,21*,1
CCOc1ccccc1/C=N/N1CCN(Cc2ccccc2)CC1,-1,0,-3,-2,-1,0,·,·,·,·
CC12COC3(C(=O)Nc4ccc5ccccc5c4)CC1CCC32C (stereo not given),4,2,19*,2,1.9*,7.3*,1,6.9*,16*,0
CN1OC[C@@H]2CN3C(=O)N(c4cccc5ccccc45)c4ccccc4[C@@H]3C[C@@H]21,-3,0,5,·,-1,4,·,·,·,·
CNS(=O)(=O)c1cccc(C(=O)OCC(=O)Nc2ccc(-c3nc4ccc(C)cc4s3)cc2)c1,·,·,·,2,·,·,·,·,·,·
CC1=C(C(=O)Nc2ccccc2)C(c2cccs2)NC(=O)N1 (stereo not given),-4,0,-2,2,-1,1,·,·,·,·
Cc1cccc(/C(N)=N/OC(=O)c2cccs2)c1,2,3,15*,4,1.8*,7.9*,1,5.7*,17*,1
O=C(/C=C/Nc1ccc(F)c(F)c1)c1cccs1,4,3,15*,4,1,16*,2,15*,23*,1
Cc1ccccc1-c1cc(-c2ccccc2O)n[nH]1,-2,4,16*,5.6*,1.4*,11*,1,8.1*,18*,1
c1ccc(-c2ccc(-c3ccccc3)[nH]2)cc1,2,3,19*,3,0,6.8*,1,3,15*,0
C[C@H](CO)N1C[C@H](C)[C@@H](CN(C)S(=O)(=O)c2ccc(F)cc2)Oc2ccc(NC(=O)NC3CCCCC3)cc2C1=O,-4,1,5,0,-1,-2,·,·,·,·
SMILES,SMARCA2 act,DAX1 inh-1,hgDAF12 agonist,DAX1 inh-2,ssDAF-12 act,hcDAF12 agonist,LXRb hcDAF ctr,hcDAF12 ag,hgDAF12 ag,LXR ag 2
Cc1cccc(NC(=S)c2nc3ccccc3s2)c1,5,2,13*,2,2.1*,8.8*,1,9.9*,16*,1
O=C(NC(=S)Nc1cccc2cccnc12)c1ccccc1,2,0,2,1,-1,0,·,·,·,·
CS(=O)(=O)Nc1ccc(C2=NN(S(C)(=O)=O)C(c3ccc4nccnc4c3)C2)cc1 (stereo not given),0,0,2,0,0,-1,·,·,·,·
CN1N=C(C(=O)N2CCc3c([nH]c4ccccc34)C2c2c(F)cccc2Cl)CCC1=O (stereo not given),4,2,15*,5.3*,1,6.7*,0,6.7*,7,0
Cc1cccc(NC(=O)c2cc(C)nc3ccccc23)c1,2,0,1,1,-1,-2,·,·,·,·
O=C(NCCc1ccccc1)c1ccccc1F,6,3.8*,15*,0,0,6.7*,1,4,14*,1
Cc1cc(C(=O)CSc2nn(-c3ccccc3)c(=S)s2)c(C)n1Cc1ccco1,-3,-1,-5,-3,-2,-2,·,·,·,·
CCc1cc2c(SCC(=O)NC(=O)c3cccn3C)ncnc2s1,2,-1,1,-2,-1,0,·,·,·,·
Cc1nc(-c2coc3cc(O)c(C)cc3c2=O)cs1,4,2,13*,-2,1,10*,2,10.0*,15*,1
Cc1ccc(-c2cc(-c3ccccc3[N+](=O)[O-])[nH]n2)c(O)c1,-1,3,14*,5.3*,2.3*,9.9*,1,9.6*,16*,1
CCOc1ccc(Cl)cc1-c1cc(C(=O)NCCc2ccncc2)[nH]n1,0,-1,-2,·,-1,0,·,·,·,·
Cc1ccc(N/C=C/C(=O)c2ccccc2)cc1Br,6,3.8*,19*,2,3.4*,16*,2,16*,25*,1

# Assay outcomes as filed in PubChem BioAssay.
